The list is not random: actives were taken first. Their share in the collection is about 3.9%.
CR mimetic SO: reduction of superoxide in aged yeast, primary screen, HTS. superoxide response (% of plate mean), % at 10 µM. 330,000 tested, 0.18% active. S. cerevisiae aged cells, superoxide DHE fluorescence; stronger effect = lower value;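 active = superoxide response under a set limit, about three screen SD below normal, cut at about 65% in these data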;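 note: yeast aged for seven days with compound at 30 °C before DHE staining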
HIF activator: HIF pathway transcriptional activators, primary screen, cell-based, U2OS HRE-luciferase, luminescence | U2OS HRE-luciferase reporter; normalized: DMSO 0%, desferrioxamine 100% | activation, % at 7.5 µM (by protocol) | 300,000 tested, 0.32% active | AID 1910, 2009;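 active = mean activation of at least 10% of the iron chelator positive control signal, with at least half of replicates also reaching 10%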
sPLA2-III inh: human group III sPLA2 inhibitors, primary screen, biochemical, QFRET, BODIPY PC-A2 liposome substrate; Group 3 secretory phospholipase A2 (Homo sapiens), Q9NZ20; QFRET BODIPY PC-A2 liposome hydrolysis, fluorescence; inhibition, % at 12.2 µM; 370,000 tested, 0.56% active; AID 743126, 2013;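 active = inhibition above mean plus 3 SD of compounds lying within the high and low control bounds, cut at about 19% in these data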
AHR activator: AHR activators, primary screen, cell-based, luminescence, luciferase reporter, human | activation, % at 5 µM | AHR-responsive luciferase reporter cells | 320,000 tested, 2.5% active | AID 2796, 2010; in the data active = activation above about 47%
Target sequence (P35869 whole entry, looked up): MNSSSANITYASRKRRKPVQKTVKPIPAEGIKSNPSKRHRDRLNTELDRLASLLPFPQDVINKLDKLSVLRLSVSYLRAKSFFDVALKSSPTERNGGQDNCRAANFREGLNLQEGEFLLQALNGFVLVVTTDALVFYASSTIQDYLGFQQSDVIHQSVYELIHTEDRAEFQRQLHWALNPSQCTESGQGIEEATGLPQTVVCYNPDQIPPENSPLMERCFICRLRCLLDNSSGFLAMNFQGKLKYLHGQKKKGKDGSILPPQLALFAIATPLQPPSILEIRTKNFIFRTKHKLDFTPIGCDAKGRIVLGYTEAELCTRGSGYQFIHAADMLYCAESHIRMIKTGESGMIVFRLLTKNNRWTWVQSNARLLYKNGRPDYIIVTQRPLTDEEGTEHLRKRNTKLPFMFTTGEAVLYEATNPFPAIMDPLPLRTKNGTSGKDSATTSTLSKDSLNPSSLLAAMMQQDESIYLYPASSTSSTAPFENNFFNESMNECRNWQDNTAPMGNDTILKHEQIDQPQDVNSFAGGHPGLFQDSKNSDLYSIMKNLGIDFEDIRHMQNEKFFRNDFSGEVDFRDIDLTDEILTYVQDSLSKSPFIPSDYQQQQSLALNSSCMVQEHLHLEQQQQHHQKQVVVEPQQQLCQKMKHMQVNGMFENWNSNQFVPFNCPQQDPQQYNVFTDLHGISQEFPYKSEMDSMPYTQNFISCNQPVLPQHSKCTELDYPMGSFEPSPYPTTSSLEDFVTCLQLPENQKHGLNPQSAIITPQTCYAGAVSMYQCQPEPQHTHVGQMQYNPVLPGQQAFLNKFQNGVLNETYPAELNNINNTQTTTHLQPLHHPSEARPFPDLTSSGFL
PLC-beta3 inh: human PLC-beta3 inhibitors, primary screen, biochemical, fluorescence; inhibition, % at 12.2 µM; 1-phosphatidylinositol 4,5-bisphosphate phosphodiesterase beta-3 (Homo sapiens), Q01970; 370,000 tested, 0.18% active; Purified PLC-beta3, fluorogenic substrate; in the data active = inhibition above about 11%
PLCg1 inh: PLC-gamma1 enzyme inhibitors, primary screen, biochemical, fluorescence, purified enzyme; 1-phosphatidylinositol 4,5-bisphosphate phosphodiesterase gamma-1 (Homo sapiens), P19174; fluorogenic substrate; inhibition, % at 12.2 µM; 370,000 tested, 0.84% active
PLCg1 ctr: PLC-gamma1 enzyme inhibitors, counter-screen for PLC-beta3 inhibitor project, biochemical, fluorescence; 3,300 tested, 3.1% active; purified PLC-gamma1, fluorogenic substrate; shares compounds with PLCg1 inh; AID 743258, 2014; inhibition, % at 12.3 µM
PLCbeta3 conf: PLC-beta3 inhibitor confirmation, biochemical, fluorescence, purified enzyme. shares compounds with PLCg1 inh. fluorogenic substrate fluorescence. inhibition, % at 12.3 µM. 3,300 tested, 1% active. AID 743261, 2014; in the data active = inhibition above about 11%
Hits are given with their value; n = inactive; x = no result given. Cut-off read from the data, not from the text of the source, unless noted: active = inhibition above about 9.5%; inactive = the rest.

SMILES | CR mimetic SO | HIF activator | sPLA2-III inh | AHR activator | PLC-beta3 inh | PLCg1 inh | PLCg1 ctr | PLCbeta3 conf
COC(=O)c1ccc(Cl)c(NC(=O)CN(c2ccc(OC)cc2)S(=O)(=O)c2ccccc2)c1 | n | n | n | n | n | 13 | n | n
COc1cccc(NC(=O)c2oc3ccccc3c2NC(=O)c2ccc3c(c2)OCO3)c1 | n | n | n | n | n | n | x | x
O=C(Nc1cccc(S(=O)(=O)c2cccc(NC(=O)c3ccco3)c2)c1)c1ccco1 | n | n | n | n | n | 15 | n | n
Cc1nc2ccccn2c1C(=O)NCc1ccc2c(c1)OCO2 | n | n | n | n | n | 10 | n | n
CC1=C(C(=O)Nc2cccc(F)c2)C(c2ccsc2)C2=C(CC(C)(C)CC2=O)N1 (stereo not given) | n | n | n | n | n | n | x | x
CC(C)C(NC(=O)/C=C/c1cccc([N+](=O)[O-])c1)C(C)C | n | n | n | n | n | n | x | x
O=C(NC1CCCCN(Cc2ccc(Cl)cc2)C1=O)c1ccc(Cl)cc1Cl (stereo not given) | x | x | n | x | n | n | x | x
O=C(NC(=S)NCC1CCCO1)c1cccc([N+](=O)[O-])c1 (stereo not given) | n | n | n | n | 12 | 9.6 | n | n
CNS(=O)(=O)c1cccc(C(=O)OCC(=O)NC2CCCC2)c1 | n | n | n | n | n | 9.6 | n | n
Cc1cc(C)c2c(=O)n3c(nc2c1)C(C)NC(=O)c1cccnc1-3 (stereo not given) | x | x | n | x | n | n | x | x
CC(=O)c1ccc(NC(=O)NC2CCCCN(Cc3cccc(Cl)c3)C2=O)cc1 (stereo not given) | x | x | n | x | n | 11 | n | n
Cc1ccc(C)c(N2CCN(S(=O)(=O)c3ccc4[nH]c(=O)c(=O)[nH]c4c3)CC2)c1 | n | n | n | n | n | 16.6 | n | n
CC(Nc1ccc(Br)cn1)c1cc(Cl)ccc1O (stereo not given) | x | n | n | x | n | 9.7 | n | n
COc1ccc(S(=O)(=O)Nc2cccc3c2O[C@H](CN(C)C(=O)Nc2ccccc2)[C@@H](C)CN([C@H](C)CO)C3=O)cc1 | n | x | n | n | n | n | x | x
Cc1nc(N)nc(N)c1-c1ccc(Cl)c(Cl)c1 | x | x | n | x | n | n | x | x
COc1ccc(Cn2cc(F)c(=O)n(CCC(C)C)c2=O)cc1[N+](=O)[O-] | n | n | n | n | n | 13.0 | n | n
COc1ccc(S(=O)(=O)Nc2c(C)nc3nc(C)[nH]n3c2=O)cc1 | n | n | n | n | n | 11.0 | n | n
CC(C)(C)C(=O)OCc1cn(-c2ccccc2)nn1 | n | n | n | n | n | 11 | n | n
COc1ccccc1-c1cc(N)n(S(=O)(=O)c2cccc3nsnc23)n1 | n | n | n | n | n | 12 | n | n
COc1ccc(C(=O)C(c2ccccc2)N2CCOCC2)cc1 (stereo not given) | n | n | n | n | n | n | x | x
Cc1ccc(Cn2nnc3c(=O)[nH]c(C4CCN(S(=O)(=O)c5cc(C)ccc5C)CC4)nc32)cc1 | n | n | n | n | n | 12 | n | n
CCOc1cccc(CN2CCC(n3nccc3NC(=O)c3ccc4c(c3)OCO4)CC2)c1 | n | n | n | n | n | 10 | n | n
COc1ccc([C@@H]2[C@@H]3C(=O)N(C(C)(C)C)C(=O)[C@@H]3[C@]3(Cc4ccccc4)C(=O)N(c4cccc(Cl)c4)C(=O)N23)cc1 | n | n | n | n | n | 9.6 | n | n
CC1(C)OC(=O)C2=C(C[C@@H](CCC(F)(F)F)O[C@H]2c2ccc(F)cc2)O1 | x | x | n | x | n | n | x | x
O=C(CN1C(=O)NC2(CCCCCC2)C1=O)NCc1ccccc1 | n | x | n | n | n | n | x | x
SMILES | CR mimetic SO | HIF activator | sPLA2-III inh | AHR activator | PLC-beta3 inh | PLCg1 inh | PLCg1 ctr | PLCbeta3 conf
CCCCc1nc(SCC(=O)N2CCCCC2)c2c(=O)n(C)c(=O)n(C)c2n1 | n | n | n | n | n | n | x | x
Cc1ccc2nc(-c3cccnc3)c(Nc3ccccc3C)n2c1 | n | n | n | n | n | n | x | x
Cc1ccc(N2C(=O)c3ccccc3C2=O)cc1 | n | n | n | n | n | n | x | x
CNC(C#Cc1ccccc1)c1ccccc1C(F)(F)F (stereo not given) | x | x | n | x | n | n | x | x
O=S1(=O)CC(c2ccccc2)=NN=C(c2ccccc2)C1 | x | x | n | x | 11 | n | n | n
O=C(Nc1ccccc1)c1ccc(S(=O)(=O)NCc2ccco2)cc1 | n | n | n | n | n | 13 | n | n
C=C(C)CSc1nc2ncc(Cl)cc2[nH]1 | n | n | n | n | n | n | x | x
Cc1cc(NC(=O)c2ccco2)no1 | n | n | n | n | n | 18 | n | n
CCn1cc(CN2CCC(n3nccc3NC(=O)CCOc3ccccc3)CC2)cn1 | n | n | n | n | n | 13 | n | n
CC(=O)c1cccc(NC(=O)C2Cc3c(-c4cccc(C(N)=O)c4)ccnc3O2)c1 (stereo not given) | x | x | n | x | n | n | x | x
Cc1cc(N2CCCCC2)nc2c(C)cccc12 | n | n | n | n | n | n | x | x
Cc1ccc(C2OC(=O)c3ccccc32)cc1 (stereo not given) | n | n | n | n | n | 9.6 | n | n
N#C/C(=C\c1cc(O)c(O)c(O)c1)C(N)=O | n | n | n | n | n | 18.1 | n | n
Nc1cc(=O)[nH]c(SCC(=O)NC2CCCCCCC2)n1 | n | x | n | n | n | 9.6 | n | n
O=C(c1cc(-c2ccc(F)cc2)on1)N1CCCCCC1 | n | n | n | n | n | n | x | x
CCN(CC(=O)NC1CCS(=O)(=O)C1)c1ccc(S(=O)(=O)N(CC)CC)cc1[N+](=O)[O-] (stereo not given) | n | x | n | n | n | n | x | x
CCSc1ccc(NC(=O)c2cccnc2)cc1 | n | n | n | n | n | n | x | x

Screens deposited in PubChem BioAssay by several laboratories.
